# Hit rate of the full screen: of about 300,000 compounds, about 3,200 (1.1%) were called active. The full list was thinned out, with actives kept by preference. Values without a mark were called inactive. Rule as the data show it: active = inhibition above about 75%; inconclusive = no clear call, values can overlap the other calls; inactive = below that; tested in HMLE shEcad cells.
# Experiment: growth suppression of cancer stem-like cells – cell-based, luminescence, primary screen (AID 2717)
# Settings: cancer stem cell-like cells viability, at 7.5 µM, stronger effect = higher value
row,SMILES,inhibition
1,Cc1ccc(-c2csc(-c3c[nH]c4ccccc34)n2)cc1,0.177%
2,Cc1cc(-c2n[nH]c(=S)n2/N=C/C(Br)=C/c2ccccc2)n[nH]1,82.9% (active)
3,CSc1nnc(NC(=O)c2nc(S(=O)(=O)Cc3ccc(C)cc3)ncc2Cl)s1,104% (active)
4,Cn1nnnc1SCC(=O)Nc1sccc1C(N)=O,-11.4%
5,O=C(Nc1cccc(S(=O)(=O)NC2=NCCC2)c1)c1ccc(F)cc1F,17.5%
6,COc1ccc(CCNC(=O)CSc2nc3[nH]ncc3c(=O)n2-c2cccc(C(F)(F)F)c2)cc1OC,-2.41%
7,COC(=O)c1cc2nc(-c3ccccc3)cc(C(F)(F)F)n2n1,-6.63%
8,Nn1c(SCC(=O)Nc2ccc3c(c2)CCC3)nnc1C1CC1,-6.39%
9,CN(CC(=O)NCCc1ccc(S(N)(=O)=O)cc1)CC(=O)Nc1ccc(Cl)cc1,-12.5%
10,COc1ccc(/C=C/C(=O)Nc2cccnc2)cc1OC,4.4%
11,Cc1cccc(N2CCN(C(=O)COCc3cc(-c4ccc5c(c4)OCO5)on3)CC2)c1C,121% (active)
12,CCCc1cc(=O)[nH]c(SCC(=O)OCc2ccccc2)n1,4.11%
13,CC(=O)Nc1ccc(C(=O)/C=C/c2ccc[nH]2)cc1,-8.94%
14,COc1ccc(Nc2nc(-c3cccnc3)nc3ccccc23)cn1,2.87%
15,Cc1ccc(C)c(NC(=O)COC(=O)c2nn(C)c(=O)c3ccccc23)c1,-4.9%
16,N#Cc1c(NC(=O)CCCN2C(=O)c3ccccc3C2=O)oc(-c2ccccc2)c1-c1ccccc1,-2.49%
17,CC(C)=N/N=C1/NC(=O)C(Cc2ccccc2)S1 (centres undefined),-16.9%
18,O=C(COc1ccc(F)cc1Br)NCC1COc2ccccc2O1 (centres undefined),6.88%
19,CN(c1ccccc1)S(=O)(=O)c1ccc(C(=O)N2CCN(c3ccccc3Cl)CC2)cc1,-0.098%
20,CCN1/C(=C\c2ccc3ccccc3[n+]2CC)Sc2cc(C)ccc21,89.1% (active)
21,COc1cc(C#Cc2ccc3cc(CCCO)oc(=O)c3c2)cc(OC)c1,11.5%
22,O=C(Nc1cc(S(=O)(=O)N2CCOCC2)ccc1N1CCOCC1)c1c(F)cccc1Cl,-17.5%
23,COc1ccc(-n2cnnc2SCC(=O)Nc2cccc([N+](=O)[O-])c2)cc1,-0.247%
24,CC(OC(=O)c1ccc([N+](=O)[O-])cc1)C(=O)NCC1CCCCC1 (centres undefined),-10.2%
25,CCOC(=O)[C@H]1[C@H]2COc3cc(OC)ccc3[C@@H]2N2C(=O)CN(Cc3ccc(Cl)cc3)C(=O)[C@@]12C,-21.1%
26,Cc1ccc(CC(=O)Nc2ccc(S(=O)(=O)N3CCOCC3)cc2)cc1C,6.62%
27,CC(OC(=O)c1cc2ccccc2[nH]1)C(=O)N(C)c1ccccc1 (centres undefined),-15.8%
28,COc1cc2nc(Cl)nc(NCCO)c2cc1OC,-15.1%
29,CC(C)=CCc1c(O)c(CC=C(C)C)c2occ(-c3ccc(O)cc3)c(=O)c2c1O,100% (active)
